Cdc25B inh = inhibitors of Cdc25B phosphatase catalytic domain, primary screen, biochemical, OMFP fluorescence | recombinant Cdc25B, OMFP fluorescence Ex485/Em525 | inhibition, %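 (compounds tested at 10 µM final in the well)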 | 65,000 tested, 0.1% active | AID 368, 2006; in the data active means inhibition above about 50%
DUSP1 inh = MKP-1 phosphatase inhibitors, primary screen, biochemical, in vitro; inhibition, %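 (compounds tested at a single concentration somewhere between 10 and 100 µM)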; AID 374, 2006; Dual specificity protein phosphatase 1 (Homo sapiens), P28562; 65,000 tested, 0.15% active; recombinant MKP-1, OMFP hydrolysis fluorescence;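 active means inhibition above about 50%, limit read from the data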
Target sequence (P28562 whole entry, looked up): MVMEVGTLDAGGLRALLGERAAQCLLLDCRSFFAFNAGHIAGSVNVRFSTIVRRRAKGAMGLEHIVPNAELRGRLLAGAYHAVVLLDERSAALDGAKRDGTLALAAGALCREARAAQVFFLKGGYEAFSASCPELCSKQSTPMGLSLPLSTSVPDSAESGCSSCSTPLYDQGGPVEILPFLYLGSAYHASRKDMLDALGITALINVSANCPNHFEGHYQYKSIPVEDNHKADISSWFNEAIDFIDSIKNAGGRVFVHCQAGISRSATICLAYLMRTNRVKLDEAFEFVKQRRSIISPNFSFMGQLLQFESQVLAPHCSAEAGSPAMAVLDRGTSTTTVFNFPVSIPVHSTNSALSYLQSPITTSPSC
JNK3 inh = JNK3 kinase activity inhibitors, primary screen, biochemical, human, purified enzyme; inhibition, % at 8 µM; Mitogen-activated protein kinase 10 (Homo sapiens), P53779; AID 746, 2007; HTS; 60,000 tested, 0.61% active; in the data active means inhibition above about 17%
PKA inh = inhibitors of human PKA kinase activity, primary screen, biochemical, ATP-depletion luminescence, Kemptide substrate; cAMP-dependent protein kinase catalytic subunit alpha (Homo sapiens), P17612; PKA Kemptide phosphorylation, Kinase-Glo ATP luminescence; inhibition, % at 6 µM; 65,000 tested, 0.1% active; AID 524, 2006;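 active means inhibition above the screen-wide mean inhibition plus 3 SD, cut at about 21% in these data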
ROCK2 inh = inhibitors of human ROCK2 kinase, primary screen, biochemical, high-throughput, luminescence. purified ROCK2, Kinase-Glo ATP depletion luminescence. inhibition, % at 6 µM. 60,000 tested, 0.35% active. AID 604, 2007;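 active means inhibition above the screen-wide mean inhibition plus 3 SD, cut at about 18% in these data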
Hsp90 inh = tumor Hsp90 inhibitors, primary screen, cell lysate, fluorescence polarization, NCI-N417 lysate; AID 429, 2006; 64,000 tested, 0.35% active; inhibition, % at 30 µM; Cy3B-geldanamycin FP displacement;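 active means inhibition above 50%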
Of the large screens only hits and unclear results are named; the others gave an inactive call. A selection: hits, their analogues and other compounds. The true share with any hit is near 1%.

CCCn1nnc(NC(=O)COc2ccccc2Cl)n1	none
COc1cc(OC)cc(-n2nc(C(=O)NCCCN3CCOCC3)c3ccccc3c2=O)c1	Cdc25B inh 75.7
Cc1cnc(NC(=O)c2c(O)c3cccc4c3n(c2=O)CCC4)s1	none
Cc1cccc(NC(=O)c2c(O)c3cccc4c3n(c2=O)CCC4)n1	Hsp90 inh 50.3
O=C(CN1CCN(Cc2ccccc2)CC1)N1CCCc2c1c(=O)oc1ccc(O)cc21	none
NC1CONC1=O (stereo not drawn)	none (no result: Cdc25B inh, DUSP1 inh, JNK3 inh, PKA inh, ROCK2 inh)
CC12CC(NC(=O)N1c1ccc(C(=O)N3CCN(c4ccc(F)cc4)CC3)cc1)c1ccccc1O2 (stereo not drawn)	DUSP1 inh 53
COC(=O)c1ccc(Cn2cnc3ccccc3c2=O)cc1	none (no result: JNK3 inh, ROCK2 inh, Hsp90 inh)
CNC(=O)[C@H]1O[C@@H](n2cnc3c(NCc4cccc(I)c4)ncnc32)C(O)[C@H]1O (stereo partly drawn)	none (no result: Cdc25B inh, DUSP1 inh, JNK3 inh, PKA inh, ROCK2 inh)
CC1=C(C(=O)O)N2C(=O)[C@@H](NC(=O)C(N)C3=CCC=CC3)[C@H]2SC1 (stereo partly drawn)	none (no result: Cdc25B inh, DUSP1 inh, JNK3 inh, PKA inh, ROCK2 inh)
COc1ccccc1N1CCN(CCN(C(=O)c2ccc(I)cc2)c2ccccn2)CC1	none (no result: Cdc25B inh, DUSP1 inh, JNK3 inh, PKA inh, ROCK2 inh)
CCOC(=O)c1cccc(C(=O)OCC)n1	none
COc1ccc(CC(=O)Nc2cc(C)ccn2)cc1	JNK3 inh 27.0
O=C(CCn1c(=O)[nH]c2ccccc2c1=O)Nc1ccccc1	Cdc25B inh 102
Cc1ccnc(NC(=O)CCC2CCCCC2)c1	none
CCCCNC(=O)CC1N=C2c3ccccc3N=C(SCC(=O)Nc3cccc(C)c3)N2C1=O (stereo not drawn)	none (no result: JNK3 inh, ROCK2 inh)
c1ccc(CCCNc2ncnc3nc[nH]c23)cc1	PKA inh 22
O=C1NCCCc2c1oc1ccc(O)cc21	Cdc25B inh 50.4
CC(=O)NCCc1c[nH]c2ccc(O)cc12	none (no result: Cdc25B inh, DUSP1 inh, JNK3 inh, PKA inh, ROCK2 inh)
N#Cc1c(-c2ccccc2)no[n+]1[O-]	none (no result: Cdc25B inh, DUSP1 inh, JNK3 inh, PKA inh, ROCK2 inh)
Brc1ccc(-c2nn3c(-c4ccco4)nnc3s2)o1	JNK3 inh 25
CCOC(=O)CCc1nc2ccccc2[nH]1	none
Cc1cccc(S(=O)(=O)c2c(N)n(Cc3ccco3)c3nc4ccccc4nc23)c1	none
C[C@@H]1C(=O)NC2=Nc3cccc(Cl)c3CN21	none (no result: Cdc25B inh, DUSP1 inh, JNK3 inh, PKA inh, ROCK2 inh)
CC(C)(C)NCC(O)COc1cccc2c1C[C@H](O)[C@H](O)C2 (stereo partly drawn)	Cdc25B inh 100.2
COc1ccc(CNC(=O)COC(=O)c2n[nH]c3ccccc23)cc1OC	none
Nc1c(S(=O)(=O)c2cccc(Cl)c2)c2nc3ccccc3nc2n1/N=C/c1ccc(O)c(O)c1	PKA inh 30.8, Hsp90 inh 58.7
CC(/C=C/c1cccc(Oc2ccc(F)cc2)c1)N(O)C(N)=O (stereo not drawn)	none (no result: Cdc25B inh, DUSP1 inh, JNK3 inh, PKA inh, ROCK2 inh)
N#Cc1sc2nc3c(c(-c4ccco4)c2c1N)CCCC3	JNK3 inh 17.4
CCCc1cc(-c2[nH]ncc2-c2ccc(C(=O)OCC)o2)c(O)cc1O	none
CCc1ccc(-c2nnn(CCC(=O)OC)n2)cc1	Hsp90 inh 102.7
Cc1ccccc1-n1nc(C)c2cc(C(=O)N3CCOCC3)sc21	JNK3 inh 23.2
CCC1(O)CC2CN(CCc3c([nH]c4ccccc34)[C@@](C(=O)OC)(c3cc4c(cc3OC)N(C=O)C3[C@]45CCN4CC=C[C@@](CC)([C@@H](OC(C)=O)[C@]3(O)C(=O)OC)[C@H]45)C2)C1 (stereo partly drawn)	none (no result: Cdc25B inh, DUSP1 inh, JNK3 inh, PKA inh, ROCK2 inh)
CCCc1cc2c(cc1NS(=O)(=O)c1ccc(CCNC(C)=O)cc1)OCO2	Hsp90 inh 57
COC1=C(OC)C(=O)c2ccccc2C1=O	Hsp90 inh 93 (no result: Cdc25B inh, DUSP1 inh, JNK3 inh, PKA inh, ROCK2 inh)
OCC1NC[C@@H](O)C(O)[C@@H]1O (stereo partly drawn)	none (no result: Cdc25B inh, DUSP1 inh, JNK3 inh, PKA inh, ROCK2 inh)
Cc1cc(C(F)F)n2ncc(C(=O)NCc3ccccc3C(F)(F)F)c2n1	JNK3 inh 19.1
Cc1cccc(C)c1NC(=O)C[N+](C)(C)C	none (no result: Cdc25B inh, DUSP1 inh, JNK3 inh, PKA inh, ROCK2 inh)
Cc1cc(NC(=O)CSC2=Nc3ccccc3C3=NC(Cc4ccccc4)C(=O)N23)n[nH]1 (stereo not drawn)	JNK3 inh 36.5
